NS1 function inh – influenza NS1 inhibition; AID 2326; Potency, µM (top dose mostly 46.1 µM), inactives show top-dose activity, positive = more growth; 270,000 tested, 0.4% active; calls by dose curve; further: potency means the concentration at half of the fitted maximal effect; actives are rising curves; nearly all actives have a fitted effect of over 50% in size
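A cell-based growth assay was used: compounds that relieve NS1-induced slow growth of budding yeast raise OD600. Assay medium was yeast nitrogen base with ammonium sulphate and -URA supplement, pH 6.0, with 2% galactose.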
CHX counter – counter-screen hit for Shiga toxin inhibitors, cycloheximide; max response, %; AID 2314; cell reporter, cycloheximide protein synthesis inhibition counterscreen; 300,000 tested, 12% active; in the data active means max response mostly above about 13%, no sharp cut-off; inactive means mostly below about 14%; further: read at 38.3 µM for the half of the compounds with a filed dose; 0% is about no effect
Pf growth 48h – inhibits P. falciparum growth in the first generation, 48 h | P. falciparum luciferase growth in erythrocytes, 48 h | Potency, µM (titrated, usually from 28.7 µM), without a hit: top-dose activity change, negative = inhibition, hits mostly inhibitors | 310,000 tested, 5.9% active; further: potency means the concentration at half of the fitted maximal effect; on the % scale 0 is the no-effect control and ±100 the full control effect
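Growth was read as firefly luciferase luminescence after a 48 h, 37 C, 5% CO2 exposure of compounds to reporter-bearing P. falciparum cultures (0.1% parasitemia, 2% hematocrit final) in Albumax-supplemented RPMI 1640.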
Shiga toxin inh – inhibitors of Shiga toxin in Vero cells | Vero cells, Shiga toxin protein synthesis inhibition reporter | inhibition, % at 38.7 µM | 290,000 tested, 9.2% active; in the data active means inhibition mostly above about 28%, no sharp cut-off; inactive means mostly below about 43%; further: 0% is about no effect
Pf growth 96h – P. falciparum growth inhibition at 96 hour, primary screen for plastid delayed-death inhibitors; 320,000 tested, 6.9% active; Potency, µM (doses to about 28.7 µM), without a hit: at the top dose activity change, negative = inhibition, most hits filed as inhibitors; P. falciparum luciferase reporter growth, 96 h; further: potency means the concentration at half of the fitted maximal effect; on the % scale 0 is the no-effect control and ±100 the full control effect
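Readout is luminescence from an integrated firefly luciferase in P. falciparum. Red cells, 2% hematocrit and 0.05% parasitemia final, were cultured with compound through two parasite generations (96 hours) at 37 C, 5% CO2.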
* hit, by the source's call; i = inactive; ? = inconclusive; · = not tested or not shown; ! = not active in a repeat; [ ] = dose if it differs, or a comment. Hits are enriched below; roughly 21% of the tested compounds scored in any of these assays. Unless noted, the call rests on the fitted dose curve; in most records, active means well fitted inhibition curve with a large enough effect; inconclusive means small, poorly fitted or top-dose-only effect, or another doubt; inactive means no such curve, though single readings can be large or run the other way.

SMILES	NS1 function inh	CHX counter	Pf growth 48h	Shiga toxin inh	Pf growth 96h
Cc1ccc(N(C(=O)Cc2cccs2)C(C(=O)NC2CCCC2)c2ccncc2)cc1 (stereo not drawn)	0%	7	?	-1	0.93µM*
Cc1cc(CC(C)C)n(-c2nc3ccccc3c(=O)n2OCC(=O)N(C)C)n1	-53%	8	-9%	9	0%
COC(=O)[C@@H]1CCCN1C(=O)CCc1nnc(C2CCCCC2)o1	3%	14*	24%	16*	17µM*
CCOc1ccc(NC(=O)CN2CCN(CC(=O)Nc3ccc4c(c3)OCCO4)CC2)cc1	-5%	2	?	-2	5%
COc1cccc(NC(=O)c2ccc[n+](C)c2)c1	5%	-2	·	2	6%
CC(C)C(=O)N1CCN(c2ccc(NC(=O)c3ccc([N+](=O)[O-])o3)cc2Cl)CC1	·	-13	8%	-39	?
CC(=O)c1ccc(N=Nc2ccc(N(C)C)cc2)cc1	·	41*	i	97*	174%
Cc1ccc(Nc2nc(-c3ccccc3)c(CC(=O)O)s2)cc1	·	47*	67%	82*	?
Cc1ccc(C(C(=O)NCC2CCCO2)N(C(=O)c2snc(C(N)=O)c2N)c2ccccc2)o1 (stereo not drawn)	3%	-4	-24%	-20	-1%
O=C(Nc1cccc2ccccc12)N1CCCN(c2c(Cl)cncc2Cl)CC1	-5%	-1	?	-7	5.9µM*
CC1CC(C)(C)NCc2ccccc21 (stereo not drawn)	7%	-6	0%	-9	9.3µM*
CC(CNC(=O)COc1ccc2c(c1)OCO2)c1ccccc1 (stereo not drawn)	·	·	-6%	·	-17%
CC1CCCCC12NC(=O)N(CC(=O)NCCc1ccc(F)cc1)C2=O (stereo not drawn)	·	·	-30%	·	?
CCS(=O)(=O)N1CCC(C(=O)NCCCN2CCC(Cc3ccccc3)CC2)CC1	2%	-5	-2%	14	9.3µM*
CCC(=O)Nc1c2c(nn1-c1ccc(F)cc1)CS(=O)(=O)C2	3%	0	19%	-4	29%
CS(=O)(=O)c1cccc(S(=O)(=O)N2CCN(c3ccccn3)CC2)c1	9%	1	-25%	2	-29%
COc1ccc(NC(=O)NN(C(=O)c2ccccc2)C(C)(C)C)cc1	8%	8	-20%	-6	-18%
Cc1sc(NC(=O)/C=C/c2ccco2)c(C(=O)O)c1C	-49%	25*	?	56	189%
COc1cccc(NC(=O)Nc2cc(C)on2)c1	-29%	23*	32%	·	-28%
CC(C)c1ccc2c(c1)C1Cc3ccccc3C1N2 (stereo not drawn)	-9%	56*	?	42*	?
O=C(NCc1cccnc1)/C(=C/c1ccc(-c2cccc(Cl)c2)o1)S(=O)(=O)c1ccccc1	-11%	-9	13µM*	-27	3.3µM*
CC(C)NC(=O)c1ccccc1NC(=O)C1COc2ccccc2O1 (stereo not drawn)	-1%	-5	10µM*	14	-17%
COc1ccccc1N(O)C1CC(=O)N(c2ccc(Br)cc2)C1=O (stereo not drawn)	-17%	27*	4%	42*	16%
O=C(Nc1cccc(Br)c1)c1ccn[nH]1	-173%	45*	78%	35*	0.66µM*
Clc1ccc2c(c1)C=Nc1c(NCc3ccccc3)ncnc1O2	3%	-4	?	-11	40%
SMILES	NS1 function inh	CHX counter	Pf growth 48h	Shiga toxin inh	Pf growth 96h
CCOC(=O)N1CCN(C(=O)c2oc3ccc(S(=O)(=O)N4CCCCC4)cc3c2C)CC1	-9%	-3	?	-7	·
O=C(/C=C/c1ccc(F)cc1)NC(=S)N1CCN(c2ccccn2)CC1	1%	43*	39%	98*	?
COc1ccc(-c2cncnc2-c2ccc(OC)cc2O)cc1	-3%	-5	?	-15	?
COC(=O)c1ccc(C(=O)Nc2ccc(C(C)C)cc2N)cc1	·	32*	31%	70*	8%
C=C(C)C(=O)OCCOC(=O)C(=C)C	·	1	·	10	·
Oc1ccccc1Cn1nnc2ccccc21	-11%	-3	9%	-8	?
N=c1n(CCN2CCCC2)c2ccccc2n1CC(O)c1ccco1 (stereo not drawn)	-4%	0	?	22	15%
Cc1c(Cl)cccc1-n1c(SCC(=O)N2CCC(C(=O)O)CC2)nnc1-c1ccncc1	·	-2	?	12	11%
O=C(Cc1ccc(Br)cc1)NNC(=O)Nc1ccc(Cl)cc1	5%	-1	4%	18	10%
COc1cccc2c(=O)ccoc12	-7%	12*	14%	39	-4%
Cc1ccc(NC(=O)CCc2nc3ccccc3c(=O)[nH]2)cc1S(=O)(=O)N1CCOCC1	·	·	?	·	4.1µM*
N/C(=N\OC(=O)CCCc1ccccc1)c1ccccc1Cl	-31%	33*	12%	48	33%
CC1C/C(=N/N2C(=O)CSC2=S)CC(C)(C)C1 (stereo not drawn)	7%	-3	31%	-3	13µM*
O=C(Nc1cc(S(=O)(=O)N2CCCCC2)ccc1Cl)C1=NN(c2ccccc2)C(=O)CC1	7%	-4	?	5	?
C=CCN=C1N[C@@H](c2ccccc2)C(C(=O)OC)=C(C)N1CCOC	8%	-3	34%	-7	10µM*!
CC(=O)N1CCN(C(=O)c2ccc(C(=O)c3ccccc3)cc2)CC1	0%	1	17%	-1	30%
Cc1cc(Nc2ccccc2)n(-c2cccc(Cl)c2)n1	5%	4	16%	7	·
O=C(NNC(=O)c1ccc([N+](=O)[O-])o1)c1ccccc1	-2%	25*	?	52	-12%
CCCCCc1nnc(NC(=O)C(=O)OCC)s1	-18%	1	13%	30	104%
CCOC(=O)Cc1nnc(Nc2cccc(C)c2)c2ccccc12	5%	-4	-27%	-12	-13%
COc1cccc(NC(=O)/C=C/c2ccc([N+](=O)[O-])cc2)c1	0%	39*	37%	47*	16%
Cc1cccc(NC(=S)NCCC(C)C)c1	-25%	20*	?	25	12µM*
Cc1cc(C(=O)N2CCN(c3ccc([N+](=O)[O-])cc3)CC2)n[nH]1	8%	4	-8%	7	-5%
Cc1ccc(C(=O)N/N=C/c2ccc([N+](=O)[O-])s2)cc1	-32%	-3	?	-23	24%
CCCc1nc2oc3c(Cl)ncnc3c2c2c1CCCC2	-4%	0	-3%	-7	41%
O=C(c1cccc(Oc2ccccc2)c1)N1CCN(c2ccccn2)CC1	·	12	-15%	6	0%
CCCN(CCC)c1nc(NC2CCN(C(=O)OCC)CC2)nc(OC)n1	-68%	-3	?	-10	?
O=C(Nc1ccnc(-c2ccncc2)n1)C1CC1	-5%	-2	12%	-5	-15%

Compound activity (PubChem)
